# Test results: PubChem BioAssay AID2014 (Sanford-Burnham Center for Chemical Genomics, 2009)
# Values joined by “and” are separate entries in the source; they are usually repeats but may differ in a detail not shown here. Equal values may be shown once. Screen size: about 290,000 compounds; about 3,000 (1%) were called active. No rule for the calls is given here. This excerpt belongs to a sample that is enriched for actives.
# Biological target: Polyadenylate-binding protein 1 (Homo sapiens) (UniProt P11940)
# Test: blockers of PABP interaction with poly(A) – biochemical, fluorescence polarization, uHTS, primary screen (AID 2014);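 also: calls also rest on retests at 20 µM and on dose response follow-up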
# Conditions: PABP-poly(A) RNA binding, stronger effect = higher value
# Sequence of Polyadenylate-binding protein 1 (Homo sapiens) (P11940 whole entry, looked up): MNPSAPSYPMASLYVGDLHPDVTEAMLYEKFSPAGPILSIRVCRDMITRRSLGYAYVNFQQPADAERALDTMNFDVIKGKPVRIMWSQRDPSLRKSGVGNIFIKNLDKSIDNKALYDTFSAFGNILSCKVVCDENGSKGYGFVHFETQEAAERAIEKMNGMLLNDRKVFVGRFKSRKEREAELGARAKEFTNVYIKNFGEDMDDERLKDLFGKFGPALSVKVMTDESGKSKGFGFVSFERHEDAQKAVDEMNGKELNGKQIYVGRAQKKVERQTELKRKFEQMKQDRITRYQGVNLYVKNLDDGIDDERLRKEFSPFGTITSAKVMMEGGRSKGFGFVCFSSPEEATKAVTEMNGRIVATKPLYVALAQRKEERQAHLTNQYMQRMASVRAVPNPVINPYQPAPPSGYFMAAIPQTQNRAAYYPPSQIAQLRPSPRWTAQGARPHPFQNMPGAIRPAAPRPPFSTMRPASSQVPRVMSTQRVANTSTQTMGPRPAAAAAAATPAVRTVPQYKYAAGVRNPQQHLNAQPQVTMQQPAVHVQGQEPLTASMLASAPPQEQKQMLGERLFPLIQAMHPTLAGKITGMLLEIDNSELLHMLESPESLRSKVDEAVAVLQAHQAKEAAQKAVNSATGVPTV
SMILES,inhibition (at 35 µM),"inhibition (confirmation repeats, at 20 µM) [%]"
CCOC(=O)C1(CCOc2ccccc2)CCN(Cc2cc(OC)cc(OC)c2)CC1,10.8% (inactive),–
Cc1ccc(S(=O)(=O)N2CCC(Oc3ccc(-n4cnnn4)cc3)CC2)cc1,6.3% (inactive),–
O=C(N/N=C/c1cccc([N+](=O)[O-])c1)c1ccncc1,-0.6% (inactive),–
COc1ccc(Nc2ccc([N+](=O)[O-])cn2)cn1,39.7% (active),54
CCN(CC(=O)NCc1cccs1)C(=O)c1ccccc1F,-8.7% (inactive),–
COc1cccc(N(C(=O)CNC(=O)c2ccco2)C(C(=O)NC2CCCCC2)c2cccnc2)c1 (stereo not given),10.1% (inactive),–
Cc1c(CCC(=O)O)c(=O)oc2cc3occ(-c4ccccc4)c3cc12,32.6% (inactive),–
CCOc1ccc(NC(=O)c2cccc3c2C(=O)N(CC2CCCO2)C3)cc1 (stereo not given),-7.6% (inactive),–
CCOC(=O)C(C)Sc1nnc(CSc2nc3nc(C)cc(C)n3n2)o1 (stereo not given),2.5% (inactive),–
CCN(CC(=O)NCc1ccco1)S(=O)(=O)c1ccc(F)cc1,-5.2% (inactive),–
O=C(CCN1C(=O)[C@@H]2Cc3ccccc3CN2C1=O)NCCc1ccccc1,58.8% (active),–
O=C(COc1ccc([N+](=O)[O-])cc1)Nc1ccc(N2CCCC2)cc1,7% (inactive),–
O=C(NC(Cc1ccc(O)cc1)C(=O)O)/C(=C/c1ccccc1)NC(=O)c1ccccc1 (stereo not given),2.8% (inactive),–
O=C(NCC(=O)N1CCN(c2ncc(C(F)(F)F)cc2Cl)CC1)c1ccc(Br)o1,3.4% (inactive),–
CC1(c2ccc3ccccc3c2)NC(=O)N(CC(N)=O)C1=O (stereo not given),-4.5% (inactive),–
Cc1cccc2c1cnn2C(=O)CCC(=O)NC1CCCCC1,-10.3% (inactive),–
Cc1ccc(C(C[N+](=O)[O-])c2c(C)cc3ccccn23)cc1 (stereo not given),-2.2% (active),72.2
COC(=O)c1sccc1NC(=O)c1ccc(Cl)cc1,4.7% (inactive),–
CS(=O)(=O)c1ccc2c(c1)SC1=NC(=O)/C(=C/c3ccco3)C(=N)N12,91% (active),–
CCOc1ccc(N=Cc2c(O)n(-c3cccc(C)n3)c(=O)c3ccccc23)cc1,-1.3% (inactive),–
Cc1ccc2c(cnn2C(=O)CCC(=O)NC2CCCC2)c1,-2.1% (inactive),–

SMILES,inhibition (at 35 µM),"inhibition (confirmation repeats, at 20 µM) [%]"
CCN(CC)c1ccc(/C=N/Nc2nc(C)cc(C)n2)c(O)c1,16.6% (active),67.4
NC(=O)c1c(NC(=O)c2ccccc2)sc2c1CCCC2,3.6% (inactive),–
Cc1ccc(CNC(=O)Cc2cn(C)c3ccccc23)cc1,6.1% (inactive),–
C=CCNc1nnc(SCC(=O)N2CCCCC2)c2ccccc12,116% (active),56.4
CC(=O)N1CCSc2ccc(S(=O)(=O)N3CCC(C)CC3)cc21,0% (inactive),–
CCOc1ccc(Br)cc1S(=O)(=O)N1CCC(C(=O)O)CC1,-2.2% (inactive),–
Cc1ccc(-c2csc(N(Cc3ccco3)C(=O)c3cccs3)n2)cc1,-9.4% (inactive),–
Nc1ccc(S(=O)(=O)NC(=O)c2ccccc2)cc1,50.5% (active),72.5
Cc1ccc(CCCOC(=O)C[N+]2(C)CCCC2)cc1,2.4% (inactive),–
Cc1cccc(-c2nnc(SCC(=O)O)n2Cc2ccccc2)c1,0.6% (inactive),–
CCCCCCc1cc2cc(-c3nnc(-c4ccccc4)o3)c(=O)oc2cc1O,102% (active),–
COc1ccc(CCN(C)C(=O)C2CCCN(Cc3ccc(OC)c(OC)c3)C2)cc1OC (stereo not given),11.9% (inactive) and 7% (inactive),–
COc1cc(/C=C(/NC(=O)c2ccccc2)C(=O)Nc2cccc(O)c2)c([N+](=O)[O-])cc1OC,-0.9% (inactive),–
Cc1cccc(Nc2nc(-c3ccccc3)cs2)n1,3.3% (inactive),–
O=C(N/N=C/c1c(Cl)[nH]c2ccccc12)c1sc2ccccc2c1Cl,-2.8% (inactive),–
COc1ccc(OC)c(-n2nnnc2SCC(=O)Nc2cc(C)ccc2OC)c1,2.6% (inactive),–
O=C(CCS(=O)(=O)Cc1ccccc1)Nc1ccc2c(c1)OCCO2,72% (active),88.6
Cc1cc(=O)n2[nH]c(-c3sccc3-n3c(C)ccc3C)cc2n1,31.1% (active),94.5
Cc1cccc(C)c1NC(=O)CSc1nc2c([nH]1)c(=O)n(C)c(=O)n2C,1% (inactive),–
COC(=O)c1cc(NS(=O)(=O)c2ccc3c(c2)c(=O)n(C)c(=O)n3C)cc(C(=O)OC)c1,3.8% (inactive),–
CCc1nnc(NC(=O)/C=C/c2ccc(C)o2)s1,4.4% (active),56.5

SMILES,inhibition (at 35 µM),"inhibition (confirmation repeats, at 20 µM) [%]"
CN(C(=O)CN1C(=O)S/C(=C\c2ccccc2F)C1=O)C1CCS(=O)(=O)C1 (stereo not given),11.1% (inactive),–
Cc1ccc(-n2ncc3c2CCCC3NC(=O)c2cnccn2)cc1C (stereo not given),5.7% (inactive),–
Cc1cc(=O)[nH]c(SCc2cccc(F)c2)n1,-3.3% (inactive),–
COc1ccc(-c2cc(C(=O)N3CCN(Cc4ccc5c(c4)OCO5)CC3)on2)cc1OC,6.7% (inactive),–
CCNc1c(NS(=O)(=O)c2ccc(C3CCCCC3)cc2)c(=O)oc2ccccc12,2.8% (inactive),–
O=C(NCc1cccc(CNC(=O)Nc2cccc(O)c2)c1)Nc1cccc(O)c1,3.3% (inactive),–
CC(=O)c1ccccc1OCc1ccc(C(=O)c2ccccc2)cc1,0.6% (inactive),–
Cc1cc(OC(=O)c2c(Cl)cccc2Cl)nc(C)n1,8.5% (inactive),–
COCCNC(=O)C(c1ccc(C)cc1)N(C(=O)CCC(=O)Nc1ccccn1)c1cccc(C)c1 (stereo not given),-1.8% (inactive),–
O=C(CC12CC3CC(CC(C3)C1)C2)NCc1ccco1,-13.1% (inactive),–
CCOC(=O)N1CCC(N2Cc3cccc(C(=O)Nc4c(C)cccc4CC)c3C2=O)CC1,-4.1% (inactive),–
CCCC(=O)N1CCc2[nH]c3ccccc3c2C1,14.1% (inactive),–
O=C(O)C(c1ccccc1)N1C(=O)/C(=C\c2ccc(-c3cccc(Cl)c3)o2)SC1=S (stereo not given),76% (active),126
CC1CCCCN1C(=O)CCS(=O)(=O)Cc1ccccc1 (stereo not given),9.6% (inactive),–
CCN(CC)c1ccc2cc(C(N)=O)/c(=N\NC(=O)c3ccncc3)oc2c1,1.8% (inactive),–
Cc1cccc(NC(=O)c2sc3nc4c(c(-c5ccco5)c3c2N)CCC4)c1,63% (active),87.7
Clc1ccccc1CSc1nnc(-c2ccco2)c(-c2ccco2)n1,82.6% (active),87.4
O=C1c2ccccc2S(=O)(=O)N1Cc1c(F)cccc1Cl,5.7% (inactive),–
CCOc1ccc(N(C)S(=O)(=O)c2cnc[nH]2)cc1,-4.6% (inactive),–
CN(C)S(=O)(=O)c1cccc(-c2nn(-c3ccccc3)cc2/C=C2\SC(=S)N(CC(=O)O)C2=O)c1,38.3% (inactive),–
COC(=O)CCCC1=CC2=CC(=O)C(C)(OC(=O)c3cccs3)C(=O)C2=CN1CC(C)C (stereo not given),36.8% (active),67.3
